# Columns and labels:
# Experiment in all cases: DAPPL (digital affinity profiling via proximity ligation, sequencing); 10 mM Tris-HCl pH 7.5, 50 mM NaCl, 1 mM DTT, 4% glycerol, room temperature, 30 min; GST-TFs on glutathione beads, 16-mer random dsDNA library, 0.1% formaldehyde crosslink after washing; high values mean tight binding
# FLI1 = biological target: T1, FLI1 (Homo sapiens, UniProt Q01543 1-452); details: protein: recombinant; tags: N-terminal GST; dsDNA, one strand shown
# T1 sequence: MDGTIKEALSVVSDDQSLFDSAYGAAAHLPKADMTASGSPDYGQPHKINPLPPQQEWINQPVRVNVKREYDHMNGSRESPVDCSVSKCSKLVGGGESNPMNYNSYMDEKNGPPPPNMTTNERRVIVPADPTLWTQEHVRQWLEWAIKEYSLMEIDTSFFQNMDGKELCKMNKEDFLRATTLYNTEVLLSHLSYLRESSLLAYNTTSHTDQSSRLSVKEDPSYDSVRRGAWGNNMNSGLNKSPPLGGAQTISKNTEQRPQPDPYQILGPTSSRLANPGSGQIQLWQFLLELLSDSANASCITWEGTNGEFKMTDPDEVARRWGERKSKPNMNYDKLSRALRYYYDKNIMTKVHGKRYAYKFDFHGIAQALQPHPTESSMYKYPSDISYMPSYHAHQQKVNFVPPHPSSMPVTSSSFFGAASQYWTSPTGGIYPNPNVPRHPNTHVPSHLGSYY
# Outline: (§1)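 Pools were built from human transcription factors expressed in yeast as GST fusions, captured on glutathione beads and DNA-barcoded, along with a tag-only sample. Incubation with 200 nmole of a 16-mer random double-stranded DNA library lasted 30 min at room temperature in Tris/NaCl/DTT/glycerol buffer, and was followed by washing, 0.1% formaldehyde crosslinking, proximity ligation, PCR amplification and Illumina NextSeq500 sequencing. Binding signal is the quotient of each hexamer's read frequency for a factor and its frequency for the tag-only sample.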
# ELK1 = biological target: T2, ELK1 (Homo sapiens, UniProt P19419 1-428); details: protein: recombinant; tags: N-terminal GST; dsDNA, one strand shown
# T2 sequence: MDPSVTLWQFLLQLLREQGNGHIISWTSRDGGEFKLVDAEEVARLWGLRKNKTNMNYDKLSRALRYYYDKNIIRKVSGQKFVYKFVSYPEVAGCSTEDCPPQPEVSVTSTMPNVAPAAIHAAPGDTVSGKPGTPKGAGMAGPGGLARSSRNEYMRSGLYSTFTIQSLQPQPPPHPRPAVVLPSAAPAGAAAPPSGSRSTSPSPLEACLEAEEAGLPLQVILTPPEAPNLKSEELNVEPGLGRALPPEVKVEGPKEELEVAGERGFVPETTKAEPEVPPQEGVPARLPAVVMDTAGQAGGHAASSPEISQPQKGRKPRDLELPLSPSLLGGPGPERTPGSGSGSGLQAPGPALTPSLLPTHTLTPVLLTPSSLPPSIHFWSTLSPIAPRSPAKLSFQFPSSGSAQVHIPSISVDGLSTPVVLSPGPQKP
# Outline: as §1
# GABPA = biological target: T3, GABPA (Homo sapiens, UniProt Q06546 1-454); details: protein: recombinant; tags: N-terminal GST; dsDNA, one strand shown
# T3 sequence: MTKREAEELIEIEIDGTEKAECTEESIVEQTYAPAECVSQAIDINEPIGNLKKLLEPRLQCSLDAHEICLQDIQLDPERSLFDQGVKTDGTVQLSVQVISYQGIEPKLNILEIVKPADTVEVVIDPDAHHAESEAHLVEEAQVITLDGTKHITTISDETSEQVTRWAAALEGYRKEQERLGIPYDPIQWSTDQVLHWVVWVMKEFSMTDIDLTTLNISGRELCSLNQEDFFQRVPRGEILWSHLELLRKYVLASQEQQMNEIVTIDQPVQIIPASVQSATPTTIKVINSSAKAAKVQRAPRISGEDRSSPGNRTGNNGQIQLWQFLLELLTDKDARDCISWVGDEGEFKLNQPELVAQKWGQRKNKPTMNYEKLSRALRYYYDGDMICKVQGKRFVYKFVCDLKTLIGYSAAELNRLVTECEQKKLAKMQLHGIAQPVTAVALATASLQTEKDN
# Outline: as §1
# ERG = biological target: T4, ERG (Homo sapiens, UniProt P11308 1-479); details: protein: recombinant; tags: N-terminal GST; dsDNA, one strand shown
# T4 sequence: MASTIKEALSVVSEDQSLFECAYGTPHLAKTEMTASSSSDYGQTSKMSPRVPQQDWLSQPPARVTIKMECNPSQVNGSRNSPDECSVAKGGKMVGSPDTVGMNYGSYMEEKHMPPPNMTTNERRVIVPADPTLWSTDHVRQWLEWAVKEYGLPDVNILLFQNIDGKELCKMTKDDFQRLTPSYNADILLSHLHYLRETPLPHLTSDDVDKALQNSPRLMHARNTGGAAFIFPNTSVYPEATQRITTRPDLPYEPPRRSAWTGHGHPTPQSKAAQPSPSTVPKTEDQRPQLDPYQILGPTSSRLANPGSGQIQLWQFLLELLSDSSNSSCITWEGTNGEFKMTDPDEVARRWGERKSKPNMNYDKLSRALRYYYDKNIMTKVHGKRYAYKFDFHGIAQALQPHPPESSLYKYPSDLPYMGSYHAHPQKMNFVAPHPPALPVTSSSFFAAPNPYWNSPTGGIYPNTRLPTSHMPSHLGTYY
# Outline: as §1
# ELF1 = ELF1 (Homo sapiens, UniProt P32519 1-619); details: protein: recombinant; tags: N-terminal GST; dsDNA, one strand shown
# Chain of ELF1 (P32519 whole entry): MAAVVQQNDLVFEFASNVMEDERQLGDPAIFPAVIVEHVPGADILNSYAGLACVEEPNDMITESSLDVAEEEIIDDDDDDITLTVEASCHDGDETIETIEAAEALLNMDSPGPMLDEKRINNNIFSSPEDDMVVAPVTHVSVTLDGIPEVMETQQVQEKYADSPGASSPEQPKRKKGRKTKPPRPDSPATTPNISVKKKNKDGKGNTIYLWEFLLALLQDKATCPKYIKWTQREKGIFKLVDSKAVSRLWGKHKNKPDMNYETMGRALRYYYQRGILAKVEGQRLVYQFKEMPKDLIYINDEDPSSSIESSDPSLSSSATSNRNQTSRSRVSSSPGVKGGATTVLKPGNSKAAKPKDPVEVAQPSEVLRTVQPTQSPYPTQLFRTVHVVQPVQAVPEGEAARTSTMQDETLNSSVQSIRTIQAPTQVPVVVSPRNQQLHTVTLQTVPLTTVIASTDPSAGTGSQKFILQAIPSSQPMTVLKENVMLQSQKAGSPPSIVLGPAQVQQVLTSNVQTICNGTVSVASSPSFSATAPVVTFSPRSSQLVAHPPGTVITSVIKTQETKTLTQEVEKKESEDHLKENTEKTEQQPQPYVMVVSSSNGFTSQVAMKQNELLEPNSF
# Outline: as §1
# EHF = biological target: T5, EHF (Homo sapiens, UniProt Q9NZC4 1-300); details: protein: recombinant; tags: N-terminal GST; dsDNA, one strand shown
# T5 sequence: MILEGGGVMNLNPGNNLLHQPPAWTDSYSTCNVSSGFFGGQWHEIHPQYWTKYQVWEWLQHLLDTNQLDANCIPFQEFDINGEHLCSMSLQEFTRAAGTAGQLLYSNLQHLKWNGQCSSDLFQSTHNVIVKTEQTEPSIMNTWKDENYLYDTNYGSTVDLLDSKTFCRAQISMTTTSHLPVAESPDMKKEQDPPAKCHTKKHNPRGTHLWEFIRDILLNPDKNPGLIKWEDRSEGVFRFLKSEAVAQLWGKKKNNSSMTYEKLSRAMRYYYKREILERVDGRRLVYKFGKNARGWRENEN
# Outline: as §1
# SPI1 = SPI1 (Homo sapiens, UniProt P17947 1-270); details: protein: recombinant; tags: N-terminal GST; dsDNA, one strand shown
# Outline: as §1
# SPIB = SPIB (Homo sapiens, UniProt Q01892 1-262); details: protein: recombinant; tags: N-terminal GST; dsDNA, one strand shown
# Chain of SPIB (Q01892 whole entry): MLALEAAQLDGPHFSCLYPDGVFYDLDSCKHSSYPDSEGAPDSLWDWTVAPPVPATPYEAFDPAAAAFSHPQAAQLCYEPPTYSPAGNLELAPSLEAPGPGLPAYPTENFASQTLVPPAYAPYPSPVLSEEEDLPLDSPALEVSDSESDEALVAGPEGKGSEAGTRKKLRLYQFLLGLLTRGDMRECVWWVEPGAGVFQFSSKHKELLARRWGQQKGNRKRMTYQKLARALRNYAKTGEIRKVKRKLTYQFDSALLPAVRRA
# Outline: as §1
# FEV = biological target: T6, FEV (Homo sapiens, UniProt Q99581 1-238); details: protein: recombinant; tags: N-terminal GST; dsDNA, one strand shown
# T6 sequence: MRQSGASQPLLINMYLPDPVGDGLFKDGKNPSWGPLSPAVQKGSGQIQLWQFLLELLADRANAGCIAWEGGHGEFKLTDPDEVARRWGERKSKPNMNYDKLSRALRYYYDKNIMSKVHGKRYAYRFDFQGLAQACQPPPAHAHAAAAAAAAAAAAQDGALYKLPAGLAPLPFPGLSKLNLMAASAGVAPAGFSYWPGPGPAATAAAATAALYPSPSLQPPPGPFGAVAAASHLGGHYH
# Outline: as §1
# ETV5 = ETV5 (Homo sapiens, UniProt P41161 1-510); details: protein: recombinant; tags: N-terminal GST; dsDNA, one strand shown
# Chain of ETV5 (P41161 whole entry): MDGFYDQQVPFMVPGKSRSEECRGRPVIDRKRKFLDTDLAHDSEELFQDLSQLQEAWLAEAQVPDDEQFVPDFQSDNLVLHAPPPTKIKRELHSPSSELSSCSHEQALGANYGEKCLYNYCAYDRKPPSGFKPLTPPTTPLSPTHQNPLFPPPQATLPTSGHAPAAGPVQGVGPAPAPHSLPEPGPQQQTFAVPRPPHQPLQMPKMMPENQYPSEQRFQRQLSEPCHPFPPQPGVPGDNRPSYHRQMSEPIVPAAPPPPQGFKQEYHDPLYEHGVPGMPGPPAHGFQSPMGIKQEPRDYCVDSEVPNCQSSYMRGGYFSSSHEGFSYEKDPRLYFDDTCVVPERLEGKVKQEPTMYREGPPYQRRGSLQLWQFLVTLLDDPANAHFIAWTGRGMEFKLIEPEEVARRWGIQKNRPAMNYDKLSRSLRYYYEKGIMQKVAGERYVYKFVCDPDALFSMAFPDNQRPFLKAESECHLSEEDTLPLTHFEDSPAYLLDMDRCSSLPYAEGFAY
# Outline: as §1
# HSF1 = HSF1 (Homo sapiens, UniProt Q00613 1-529); details: protein: recombinant; tags: N-terminal GST; chain copies: 3; dsDNA, one strand shown
# Chain of HSF1 (Q00613 whole entry): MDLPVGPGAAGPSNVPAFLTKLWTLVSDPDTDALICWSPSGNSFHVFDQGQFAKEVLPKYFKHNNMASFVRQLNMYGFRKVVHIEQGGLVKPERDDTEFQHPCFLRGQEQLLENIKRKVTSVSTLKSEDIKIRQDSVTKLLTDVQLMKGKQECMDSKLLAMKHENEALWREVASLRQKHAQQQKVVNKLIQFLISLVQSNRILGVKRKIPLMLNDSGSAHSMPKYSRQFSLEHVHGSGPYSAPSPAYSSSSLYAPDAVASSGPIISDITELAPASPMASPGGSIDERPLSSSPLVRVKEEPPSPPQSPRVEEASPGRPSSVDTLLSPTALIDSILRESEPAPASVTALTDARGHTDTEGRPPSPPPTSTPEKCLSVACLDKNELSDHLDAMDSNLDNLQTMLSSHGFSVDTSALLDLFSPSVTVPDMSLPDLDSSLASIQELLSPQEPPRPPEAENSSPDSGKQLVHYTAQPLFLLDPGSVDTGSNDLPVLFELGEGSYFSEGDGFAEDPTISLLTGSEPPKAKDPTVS
# Outline: as §1
# SPIC = biological target: T7, SPIC (Homo sapiens, UniProt Q8N5J4 1-248); details: protein: recombinant; tags: N-terminal GST; dsDNA, one strand shown
# T7 sequence: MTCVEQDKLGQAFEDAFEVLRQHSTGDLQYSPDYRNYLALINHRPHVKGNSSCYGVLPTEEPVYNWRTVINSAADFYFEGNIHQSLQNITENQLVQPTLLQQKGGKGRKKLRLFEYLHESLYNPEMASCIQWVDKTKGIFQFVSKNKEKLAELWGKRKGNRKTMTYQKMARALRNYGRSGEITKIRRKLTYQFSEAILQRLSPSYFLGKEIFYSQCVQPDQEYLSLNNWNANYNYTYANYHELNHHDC
# Outline: as §1
# ELF4 = ELF4 (Homo sapiens, UniProt Q99607 1-663); details: protein: recombinant; tags: N-terminal GST; dsDNA, one strand shown
# Chain of ELF4 (Q99607 whole entry): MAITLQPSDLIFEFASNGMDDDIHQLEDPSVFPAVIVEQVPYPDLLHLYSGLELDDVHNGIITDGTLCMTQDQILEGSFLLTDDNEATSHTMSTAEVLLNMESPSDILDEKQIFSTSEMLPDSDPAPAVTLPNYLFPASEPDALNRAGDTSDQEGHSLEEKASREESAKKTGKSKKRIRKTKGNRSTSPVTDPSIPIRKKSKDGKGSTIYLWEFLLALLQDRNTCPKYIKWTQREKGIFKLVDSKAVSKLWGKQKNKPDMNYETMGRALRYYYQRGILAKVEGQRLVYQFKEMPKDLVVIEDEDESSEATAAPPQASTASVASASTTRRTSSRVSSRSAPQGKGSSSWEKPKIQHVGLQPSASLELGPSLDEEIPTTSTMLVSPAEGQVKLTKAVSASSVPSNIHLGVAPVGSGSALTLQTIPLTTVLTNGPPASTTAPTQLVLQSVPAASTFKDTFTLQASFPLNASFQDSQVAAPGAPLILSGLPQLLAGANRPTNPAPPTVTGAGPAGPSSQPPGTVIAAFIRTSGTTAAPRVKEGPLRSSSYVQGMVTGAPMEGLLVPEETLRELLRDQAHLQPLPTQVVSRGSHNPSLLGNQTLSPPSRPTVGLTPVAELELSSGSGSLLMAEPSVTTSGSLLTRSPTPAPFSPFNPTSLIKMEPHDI
# Outline: as §1
# ELK4 = biological target: T8, ELK4 (Homo sapiens, UniProt P28324-2 1-405); details: protein: recombinant; tags: N-terminal GST; dsDNA, one strand shown
# T8 sequence: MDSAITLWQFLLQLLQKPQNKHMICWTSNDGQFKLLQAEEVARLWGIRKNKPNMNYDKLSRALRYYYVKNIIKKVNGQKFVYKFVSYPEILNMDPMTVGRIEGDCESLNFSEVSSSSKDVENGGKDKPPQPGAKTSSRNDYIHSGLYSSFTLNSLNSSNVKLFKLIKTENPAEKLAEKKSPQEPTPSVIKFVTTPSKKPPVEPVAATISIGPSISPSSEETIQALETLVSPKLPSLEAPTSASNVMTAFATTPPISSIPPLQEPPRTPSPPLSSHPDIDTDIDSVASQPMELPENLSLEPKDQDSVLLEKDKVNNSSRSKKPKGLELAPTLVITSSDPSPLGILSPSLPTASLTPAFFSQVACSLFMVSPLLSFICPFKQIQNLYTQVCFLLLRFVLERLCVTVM
# Outline: as §1
# ETV2 = biological target: T9, ETV2 (Homo sapiens, UniProt O00321 1-342); details: protein: recombinant; tags: N-terminal GST; dsDNA, one strand shown
# T9 sequence: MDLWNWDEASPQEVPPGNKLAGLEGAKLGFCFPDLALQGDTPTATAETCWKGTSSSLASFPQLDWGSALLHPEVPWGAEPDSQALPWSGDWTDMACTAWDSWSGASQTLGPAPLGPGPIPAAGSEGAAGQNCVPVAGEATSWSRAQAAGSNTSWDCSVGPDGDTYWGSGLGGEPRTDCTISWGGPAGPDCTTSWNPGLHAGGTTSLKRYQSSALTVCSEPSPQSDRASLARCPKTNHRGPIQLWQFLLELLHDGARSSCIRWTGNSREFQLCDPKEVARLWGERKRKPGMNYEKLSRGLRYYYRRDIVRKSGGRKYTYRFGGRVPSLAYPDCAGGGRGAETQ
# Outline: as §1
# ELF3 = biological target: T10, ELF3 (Homo sapiens, UniProt P78545 1-371); details: protein: recombinant; tags: N-terminal GST; dsDNA, one strand shown
# T10 sequence: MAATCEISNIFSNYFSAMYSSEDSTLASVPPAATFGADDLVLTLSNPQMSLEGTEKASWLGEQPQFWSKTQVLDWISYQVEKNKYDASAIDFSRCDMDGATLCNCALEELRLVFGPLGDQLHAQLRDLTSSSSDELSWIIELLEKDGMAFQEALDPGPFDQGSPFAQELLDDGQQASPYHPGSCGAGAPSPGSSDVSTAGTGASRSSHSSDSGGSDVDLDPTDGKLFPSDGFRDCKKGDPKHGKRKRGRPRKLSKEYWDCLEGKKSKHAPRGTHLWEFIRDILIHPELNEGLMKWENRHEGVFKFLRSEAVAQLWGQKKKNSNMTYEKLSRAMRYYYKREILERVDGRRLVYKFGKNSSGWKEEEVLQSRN
# Outline: as §1
# CRX = CRX (Homo sapiens, UniProt O43186 1-299); details: protein: recombinant; tags: N-terminal GST; dsDNA, one strand shown
# Chain of CRX (O43186 whole entry): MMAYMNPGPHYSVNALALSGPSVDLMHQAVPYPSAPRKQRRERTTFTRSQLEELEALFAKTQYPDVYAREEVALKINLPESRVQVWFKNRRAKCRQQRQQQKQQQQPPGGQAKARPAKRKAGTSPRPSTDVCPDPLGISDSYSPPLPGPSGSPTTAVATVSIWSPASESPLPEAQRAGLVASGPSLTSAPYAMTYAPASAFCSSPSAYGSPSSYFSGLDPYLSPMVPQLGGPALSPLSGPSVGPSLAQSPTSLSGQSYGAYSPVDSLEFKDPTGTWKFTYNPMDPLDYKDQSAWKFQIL
# Outline: as §1
sequence,measurement,setting,value
CCCCGA,binding signal,FLI1,"1.23 fold enrichment (6-mer frequency, TF over GST control)"
same,binding signal,ELK1,"1.2 fold enrichment (6-mer frequency, TF over GST control)"
same,binding signal,GABPA,"1.21 fold enrichment (6-mer frequency, TF over GST control)"
same,binding signal,ERG,"1.16 fold enrichment (6-mer frequency, TF over GST control)"
same,binding signal,ELF1,"1.16 fold enrichment (6-mer frequency, TF over GST control)"
same,binding signal,EHF,"1.14 fold enrichment (6-mer frequency, TF over GST control)"
same,binding signal,SPI1,"1.15 fold enrichment (6-mer frequency, TF over GST control)"
same,binding signal,SPIB,"1.23 fold enrichment (6-mer frequency, TF over GST control)"
same,binding signal,FEV,"1.18 fold enrichment (6-mer frequency, TF over GST control)"
same,binding signal,ETV5,"1.14 fold enrichment (6-mer frequency, TF over GST control)"
same,binding signal,HSF1,"1.28 fold enrichment (6-mer frequency, TF over GST control)"
same,binding signal,SPIC,"1.14 fold enrichment (6-mer frequency, TF over GST control)"
same,binding signal,ELF4,"1.29 fold enrichment (6-mer frequency, TF over GST control)"
same,binding signal,ELK4,"1.15 fold enrichment (6-mer frequency, TF over GST control)"
same,binding signal,ETV2,"1.24 fold enrichment (6-mer frequency, TF over GST control)"
same,binding signal,ELF3,"1.35 fold enrichment (6-mer frequency, TF over GST control)"
same,binding signal,CRX,"1.14 fold enrichment (6-mer frequency, TF over GST control)"

# — paper PMC7862700, “An all-to-all approach to the identification of sequence-specific readers for epigenetic DNA modifications on cytosine”
